The term AC50 denotes the concentration at which the activity in the assay is half-maximal.

For test [1], the target named is Paired box protein Pax-6 (Homo sapiens) (UniProt P26367). Kind of test: ATG_Pax6_CIS: Attagene CIS-FACTORIAL HepG2 Assay for human Paired Box 6 (PAX6) (AID 2282956). The note with it: HepG2 CIS-FACTORIAL PAX6 reporter transcription, RNA readout; actives raise or lower the signal. In outline:
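Transient MRTU transfection of HepG2 → compound exposure 24 h → TriZol RNA, oligo(dT) RT → PCR, 6-FAM primer extension, HpaI cut → capillary electrophoresis; activity fitted both directions against DMSO.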

Test [2] can be described thus: ATG_PXRE_CIS: Attagene CIS-FACTORIAL HepG2 Assay for human Pregnane X Receptor Element (PXRE) (AID 2282957). The note with it: HepG2 Attagene CIS-FACTORIAL PXRE reporter, mRNA; actives raise or lower the signal. In outline:
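Transiently transfected HepG2 cells were dosed and incubated for 24 h. RNA was then isolated, DNase-treated, reverse-transcribed and reporter sequences amplified. Labeled, HpaI-digested fragments were quantified by capillary electrophoresis against DMSO.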

Test [3] in a line: ATG_PPRE_CIS: Attagene CIS-FACTORIAL HepG2 Assay for human Peroxisome Proliferator-activated Response Element (PPRE) (AID 2282958). Particulars: HepG2 PPRE cis-element reporter, Attagene transcription factor profiling; actives raise or lower the signal. An outline of the steps:
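PPRE activity in HepG2: transient cis-reporter transfection, 24 h compound incubation, reporter mRNA by RT-PCR and CE fluorescence; gain/loss fitted against DMSO.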

A short description of test [4]: ATG_Sox_CIS: Attagene CIS-FACTORIAL HepG2 Assay for human SRY-box transcription factor (SOX) (AID 2282960). The note with it: HepG2 Attagene cis-factorial SOX reporter, mRNA; actives raise or lower the signal. An outline of the steps: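 HepG2, cis reporter units, 24 h exposure. Reporter mRNA: RT-PCR → FAM labelling → HpaI → CE fluorescence. Bidirectional fit vs DMSO.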

In test [5] the target is Transcription factor Sp1 (Homo sapiens) (UniProt P08047). Kind of test: ATG_Sp1_CIS: Attagene CIS-FACTORIAL HepG2 Assay for human Specificity Protein 1 (Sp1) (AID 2282961). Particulars: HepG2 Sp1 cis-reporter transcription, actives raise or lower the signal. An outline of the steps:
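Liver-derived HepG2 cells, cis-element reporter library, 24 h treatment; RNA isolated, cDNA amplified with reporter-specific primers, FAM-labeled fragments sized on capillary analyzer. DMSO baseline, bidirectional curve fit.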

A short description of test [6]: ATG_SREBP_CIS: Attagene CIS-FACTORIAL HepG2 Assay for human Sterol Regulatory Element Binding (SREBP) (AID 2282962). Particulars: HepG2 Attagene cis-factorial SREBP reporter, mRNA; actives raise or lower the signal. In outline:
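Transfected HepG2 (cis-regulated reporter library, endogenous TFs) → compound 24 h → total RNA → oligo(dT) RT → reporter-specific PCR → FAM primer extension, HpaI cut → CE fluorescence. Fit bidirectional vs DMSO.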

The target in test [7] is Signal transducer and activator of transcription 3 (Homo sapiens) (UniProt P40763). In words: ATG_STAT3_CIS: Attagene CIS-FACTORIAL HepG2 Assay for human Signal Transducer and Activator of Transcription 3 (STAT3) (AID 2282963). Particulars: HepG2, Attagene cis-factorial STAT3 reporter transcription; actives raise or lower the signal. An outline of the steps: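 HepG2 cells transiently transfected with cis-element-driven multiple reporter transcription units; after 24 h chemical exposure, reporter mRNA measured by RT-PCR, 6-FAM primer-extension labelling, HpaI digestion and capillary electrophoresis. Bidirectional fitting versus DMSO baseline.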

Test [8] can be described thus: ATG_TA_CIS: Attagene CIS-FACTORIAL HepG2 Assay for human TA Basal Promoter (AID 2282964). The note with it: HepG2 Attagene CIS-factorial TA basal promoter reporter; actives raise or lower the signal. An outline of the steps:
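HepG2 cells transiently transfected with multiple reporter units under cis promoter elements, reporting endogenous transcription factor activity; this endpoint tracks the TA basal promoter as background control. Reporter mRNA after 24 h dosing measured by RT-PCR/capillary electrophoresis; bidirectional fits versus DMSO.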

Test [9] can be described thus: ATG_TCF_b_cat_CIS: Attagene CIS-FACTORIAL HepG2 Assay for human T-Cell-Factor with beta-catenin (TCF/b-cat) (AID 2282965). The note with it: HepG2 TCF/beta-catenin cis-reporter transcription, actives raise or lower the signal. In outline:
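In this cis-format system, transfected HepG2 cells report endogenous transcription factor activity. Readout after 24 h exposure is reporter transcript abundance from RT-PCR and capillary electrophoresis, analysed for gain or loss of signal versus DMSO.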

Test [10] in a line: ATG_TAL_CIS: Attagene CIS-FACTORIAL HepG2 Assay for human TAL Basal Promoter (AID 2282966).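 Further: background control endpoint measuring basal TAL promoter reporter mRNA not a specific factor.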 Particulars: HepG2 Attagene cis-factorial TAL promoter reporter; actives raise or lower the signal. An outline of the steps:
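Readout: reporter mRNA, fluorescence by CE. System: HepG2, transient multi-reporter transfection, endogenous TF activity. Exposure: 24 h. Analysis: bidirectional, DMSO-normalized; background control.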

A short description of test [11]: ATG_TGFb_CIS: Attagene CIS-FACTORIAL HepG2 Assay for human Transforming Growth Factor (TGF) (AID 2282967). Particulars: HepG2 Attagene CIS TGFb reporter, mRNA transcription; actives raise or lower the signal. In outline:
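HepG2 cells transiently transfected with cis-promoter-driven multiple reporter units measure endogenous TF activity; reporter mRNA quantified at 24 h by RT-PCR, FAM labeling, HpaI digestion and capillary electrophoresis. Bidirectional fit vs DMSO.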

The nature of test [12]: ATG_VDRE_CIS: Attagene CIS-FACTORIAL HepG2 Assay for human Vitamin D Receptor Element (VDRE) (AID 2282968). The note with it: HepG2 VDRE cis-reporter transcription, actives raise or lower the signal. An outline of the steps:
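HepG2 cells transiently transfected with cis-element reporter units, dosed 24 h; reporter mRNA measured by RT-PCR, 6-FAM labeling, HpaI digestion and capillary electrophoresis. Activity fitted bidirectionally against DMSO baseline.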

The target of test [13] is Estrogen receptor (Homo sapiens) (UniProt P03372). Kind of test: ATG_ERa_TRANS: Attagene TRANS-FACTORIAL HepG2 Assay for human Estrogen Receptor alpha (ERa) (AID 2282970; active means hit-call score of the fitted dose curve at least 0.9, where 1 is the maximum). The note with it: HepG2 Attagene TRANS ERa GAL4 reporter, mRNA. In outline: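 Transactivation via ERa-Gal4 chimera in HepG2; 24 hour incubation; reporter mRNA detected by fluorescence RT-PCR and capillary electrophoresis.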

For test [14], the target named is X-box-binding protein 1 (Homo sapiens) (UniProt P17861). Kind of test: ATG_Xbp1_CIS: Attagene CIS-FACTORIAL HepG2 Assay for human X-box Binding Protein 1 (XBP1) (AID 2282972). The note with it: HepG2 XBP1 cis-element reporter, Attagene multiplex; actives raise or lower the signal. In outline:
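HepG2, transient MRTU transfection (cis-promoter driven), 24 h compound exposure. Total RNA → oligo(dT) RT → PCR → 6-FAM labeling → HpaI cut → CE. Bidirectional fit vs DMSO.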

A short description of test [15]: ATG_RORE_CIS: Attagene CIS-FACTORIAL HepG2 Assay for human RAR-related Orphan Receptor Element (RORE) (AID 2282959). Particulars: HepG2 Attagene cis-factorial RORE reporter, mRNA; actives raise or lower the signal. An outline of the steps:
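A 24-hour exposure of transfected HepG2 hepatoma cells precedes RNA isolation and reporter RT-PCR. Labeled products are digested with HpaI and resolved by capillary electrophoresis, with gain or loss of signal scored relative to DMSO.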

A short description of test [16]: ATG_M_19_TRANS: Attagene TRANS-FACTORIAL HepG2 Assay for M19 Transcription Factor (Internal Marker) (AID 2282974; active means hit-call score of the fitted dose curve at least 0.9, where 1 is the maximum). The note with it: HepG2 Attagene TRANS-FACTORIAL M19 internal marker reporter. An outline of the steps:
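Transfected HepG2 (GAL4-UAS MRTUs), 24 h compound, TriZol RNA, DNase-treated RT, reporter PCR, FAM label, HpaI digest, CE fluorescence; gain vs DMSO.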

For test [17], the target named is Androgen receptor (Homo sapiens) (UniProt P10275). In words: ATG_AR_TRANS: Attagene TRANS-FACTORIAL HepG2 Assay for human Androgen Receptor (AR) (AID 2282973; active means hit-call score of the fitted dose curve at least 0.9, where 1 is the maximum). Particulars: HepG2 Attagene TRANS-FACTORIAL AR reporter transcription. In outline: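 Transfected HepG2, 24 h treatment, chimeric NR-Gal4 driving GAL4-UAS reporters. mRNA induction by RT-PCR/capillary electrophoresis fluorescence; DMSO as negative control and baseline.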

Test [18] is described as follows: ATG_Hpa5_TRANS: Attagene TRANS-FACTORIAL HepG2 Assay for human GAL4-Hpa5 Hepatocyte Transcription Factor Basal Promoter (AID 2282975; active means hit-call score of the fitted dose curve at least 0.9, where 1 is the maximum;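 further: hits are increases in reporter mRNA over DMSO baseline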). Particulars: HepG2 Attagene GAL4-Hpa5 transcription reporter. In outline:
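Basal-promoter GAL4 background control within the HepG2 trans-factorial panel of transiently transfected reporter units. Reporter mRNA is measured 24 h after dosing by RT-PCR and capillary electrophoresis, fitted for gain of signal versus DMSO.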

The target of test [19] is Nuclear receptor subfamily 1 group I member 3 (Homo sapiens) (UniProt Q14994). In words: ATG_CAR_TRANS: Attagene TRANS-FACTORIAL HepG2 Assay for human Constitutive Androstane Receptor (CAR) (AID 2282969; active means hit-call score of the fitted dose curve at least 0.9, where 1 is the maximum;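 further: activators raise reporter mRNA above DMSO so AC50 marks induction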). Particulars: HepG2 Attagene TRANS-FACTORIAL CAR reporter. In outline: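 HepG2 cells transiently transfected with multiplexed GAL4-UAS reporter units expressing chimeric NR-Gal4 proteins; compound exposure 24 h. Reporter mRNA measured by RT-PCR, 6-FAM labelling, HpaI digestion and capillary electrophoresis; gain-of-signal fitted against DMSO baseline.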

Molecules are shown by their SMILES. Results filed as inconclusive are left out. Activity calls are given as the source filed them. How the source made its calls, unless noted: active means hit-call score of the fitted dose curve at least 0.9, where 1 is the maximum; inactive means score below 0.9.

Sequence of Paired box protein Pax-6 (Homo sapiens) (P26367 whole entry, looked up): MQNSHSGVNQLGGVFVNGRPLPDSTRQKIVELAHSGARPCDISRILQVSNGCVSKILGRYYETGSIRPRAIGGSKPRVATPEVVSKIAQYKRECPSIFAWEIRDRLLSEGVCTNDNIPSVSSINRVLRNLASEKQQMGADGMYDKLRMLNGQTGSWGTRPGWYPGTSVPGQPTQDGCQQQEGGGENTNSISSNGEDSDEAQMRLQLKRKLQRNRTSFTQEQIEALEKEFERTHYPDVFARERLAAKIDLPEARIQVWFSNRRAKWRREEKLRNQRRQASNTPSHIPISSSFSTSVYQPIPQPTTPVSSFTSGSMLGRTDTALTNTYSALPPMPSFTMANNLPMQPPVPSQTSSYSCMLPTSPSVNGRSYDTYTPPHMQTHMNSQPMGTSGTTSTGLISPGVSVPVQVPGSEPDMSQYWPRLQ
Sequence of Transcription factor Sp1 (Homo sapiens) (P08047 whole entry, looked up, the tested form may be a part): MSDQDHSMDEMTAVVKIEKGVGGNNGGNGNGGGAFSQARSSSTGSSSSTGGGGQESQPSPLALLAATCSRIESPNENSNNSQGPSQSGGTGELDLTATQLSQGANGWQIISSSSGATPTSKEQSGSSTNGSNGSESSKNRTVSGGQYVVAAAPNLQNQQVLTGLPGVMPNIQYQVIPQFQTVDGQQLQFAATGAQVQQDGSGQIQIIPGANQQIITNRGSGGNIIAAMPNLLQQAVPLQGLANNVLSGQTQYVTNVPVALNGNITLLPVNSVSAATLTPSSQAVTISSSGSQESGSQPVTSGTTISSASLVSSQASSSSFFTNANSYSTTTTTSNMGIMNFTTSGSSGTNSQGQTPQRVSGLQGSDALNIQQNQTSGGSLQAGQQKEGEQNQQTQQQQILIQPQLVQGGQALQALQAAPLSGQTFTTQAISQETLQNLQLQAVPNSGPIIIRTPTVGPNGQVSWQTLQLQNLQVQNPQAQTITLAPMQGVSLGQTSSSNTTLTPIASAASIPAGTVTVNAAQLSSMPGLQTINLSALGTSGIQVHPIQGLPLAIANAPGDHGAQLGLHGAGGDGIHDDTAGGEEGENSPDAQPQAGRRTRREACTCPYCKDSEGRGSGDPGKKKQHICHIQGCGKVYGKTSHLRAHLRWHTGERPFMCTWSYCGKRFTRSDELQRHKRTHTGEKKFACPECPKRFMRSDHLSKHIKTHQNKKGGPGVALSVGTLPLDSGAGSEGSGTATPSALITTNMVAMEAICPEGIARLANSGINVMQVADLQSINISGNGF
Sequence of Estrogen receptor (Homo sapiens) (P03372 whole entry, looked up, the tested form may be a part): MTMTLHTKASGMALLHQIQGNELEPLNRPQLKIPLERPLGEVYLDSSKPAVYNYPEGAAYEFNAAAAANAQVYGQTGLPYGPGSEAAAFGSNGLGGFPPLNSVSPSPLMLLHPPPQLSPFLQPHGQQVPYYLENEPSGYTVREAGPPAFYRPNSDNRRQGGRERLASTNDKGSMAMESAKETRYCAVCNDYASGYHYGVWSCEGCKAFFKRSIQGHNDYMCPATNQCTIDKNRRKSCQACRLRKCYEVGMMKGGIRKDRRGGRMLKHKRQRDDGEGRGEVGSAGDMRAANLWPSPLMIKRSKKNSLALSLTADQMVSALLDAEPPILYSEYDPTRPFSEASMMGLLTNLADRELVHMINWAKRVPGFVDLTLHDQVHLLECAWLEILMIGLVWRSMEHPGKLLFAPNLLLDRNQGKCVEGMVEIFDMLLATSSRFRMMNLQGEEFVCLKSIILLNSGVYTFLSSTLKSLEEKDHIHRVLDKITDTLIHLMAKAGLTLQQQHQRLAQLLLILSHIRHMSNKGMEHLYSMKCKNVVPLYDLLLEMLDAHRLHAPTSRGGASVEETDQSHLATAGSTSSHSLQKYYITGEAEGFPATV
Sequence of Signal transducer and activator of transcription 3 (Homo sapiens) (P40763 whole entry, looked up): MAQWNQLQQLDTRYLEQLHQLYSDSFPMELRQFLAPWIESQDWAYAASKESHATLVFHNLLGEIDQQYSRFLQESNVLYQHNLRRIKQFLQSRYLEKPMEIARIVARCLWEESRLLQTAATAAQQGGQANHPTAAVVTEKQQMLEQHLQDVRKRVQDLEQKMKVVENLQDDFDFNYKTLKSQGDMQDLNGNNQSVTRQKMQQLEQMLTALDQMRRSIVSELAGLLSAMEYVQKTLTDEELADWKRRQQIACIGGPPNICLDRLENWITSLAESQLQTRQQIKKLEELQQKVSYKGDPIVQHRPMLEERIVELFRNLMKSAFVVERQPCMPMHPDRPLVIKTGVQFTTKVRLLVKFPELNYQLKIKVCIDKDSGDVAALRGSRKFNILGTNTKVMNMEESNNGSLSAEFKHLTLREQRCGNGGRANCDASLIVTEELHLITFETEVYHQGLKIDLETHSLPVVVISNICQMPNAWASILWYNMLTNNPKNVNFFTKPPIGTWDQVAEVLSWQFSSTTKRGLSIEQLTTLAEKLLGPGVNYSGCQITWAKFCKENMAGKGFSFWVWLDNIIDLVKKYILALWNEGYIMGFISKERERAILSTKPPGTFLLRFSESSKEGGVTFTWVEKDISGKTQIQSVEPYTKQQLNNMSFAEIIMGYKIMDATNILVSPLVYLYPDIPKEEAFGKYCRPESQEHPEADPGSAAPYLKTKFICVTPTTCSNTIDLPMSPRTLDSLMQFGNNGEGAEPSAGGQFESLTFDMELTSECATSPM
Sequence of X-box-binding protein 1 (Homo sapiens) (P17861 whole entry, looked up): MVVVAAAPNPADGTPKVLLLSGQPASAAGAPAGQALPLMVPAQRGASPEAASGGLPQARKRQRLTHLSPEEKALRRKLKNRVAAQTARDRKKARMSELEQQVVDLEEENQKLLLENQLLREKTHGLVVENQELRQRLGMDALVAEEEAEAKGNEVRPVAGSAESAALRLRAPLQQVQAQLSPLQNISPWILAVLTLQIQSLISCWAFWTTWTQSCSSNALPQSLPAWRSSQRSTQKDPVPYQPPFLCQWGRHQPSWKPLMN
Sequence of Nuclear receptor subfamily 1 group I member 3 (Homo sapiens) (Q14994 whole entry, looked up, the tested form may be a part): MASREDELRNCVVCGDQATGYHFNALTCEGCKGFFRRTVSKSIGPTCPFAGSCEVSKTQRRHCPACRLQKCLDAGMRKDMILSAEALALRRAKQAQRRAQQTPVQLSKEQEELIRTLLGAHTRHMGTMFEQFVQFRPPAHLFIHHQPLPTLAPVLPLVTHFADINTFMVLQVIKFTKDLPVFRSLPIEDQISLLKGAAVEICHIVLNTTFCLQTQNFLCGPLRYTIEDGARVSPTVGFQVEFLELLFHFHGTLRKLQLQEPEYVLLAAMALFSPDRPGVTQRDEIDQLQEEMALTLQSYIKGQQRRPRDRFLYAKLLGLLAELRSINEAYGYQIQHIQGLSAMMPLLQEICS
Sequence of Androgen receptor (Homo sapiens) (P10275 whole entry, looked up, the tested form may be a part): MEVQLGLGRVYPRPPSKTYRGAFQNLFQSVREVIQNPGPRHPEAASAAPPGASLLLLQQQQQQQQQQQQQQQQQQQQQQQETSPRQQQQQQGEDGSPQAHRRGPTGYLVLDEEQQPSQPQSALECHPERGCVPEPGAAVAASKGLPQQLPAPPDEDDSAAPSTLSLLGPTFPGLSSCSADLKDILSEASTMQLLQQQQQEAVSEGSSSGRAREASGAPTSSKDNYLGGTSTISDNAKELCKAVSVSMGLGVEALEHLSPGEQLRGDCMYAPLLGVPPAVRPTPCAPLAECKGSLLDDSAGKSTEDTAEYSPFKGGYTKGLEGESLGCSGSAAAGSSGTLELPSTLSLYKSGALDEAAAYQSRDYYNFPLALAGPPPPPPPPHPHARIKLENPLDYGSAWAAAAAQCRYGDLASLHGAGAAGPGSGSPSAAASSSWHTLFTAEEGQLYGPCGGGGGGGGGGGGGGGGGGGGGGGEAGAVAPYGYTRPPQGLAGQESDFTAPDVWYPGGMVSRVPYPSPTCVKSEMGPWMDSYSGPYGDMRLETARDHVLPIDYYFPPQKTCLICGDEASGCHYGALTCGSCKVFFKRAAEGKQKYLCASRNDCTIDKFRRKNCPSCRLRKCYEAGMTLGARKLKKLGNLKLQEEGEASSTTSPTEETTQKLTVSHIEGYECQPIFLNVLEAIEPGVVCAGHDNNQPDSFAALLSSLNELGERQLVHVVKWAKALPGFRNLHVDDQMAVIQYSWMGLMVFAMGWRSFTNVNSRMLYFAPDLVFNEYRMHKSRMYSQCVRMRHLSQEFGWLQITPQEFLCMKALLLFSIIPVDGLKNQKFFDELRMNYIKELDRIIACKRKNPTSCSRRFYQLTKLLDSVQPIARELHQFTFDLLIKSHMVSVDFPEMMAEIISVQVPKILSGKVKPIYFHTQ

As for `Cc1cccc([N+](=O)[O-])c1`, the result in test [1], in test [2], in [3], in [4], in test [5] and in test [6] was inactive. The outcome in test [7], in test [8], in test [9], in test [10], in test [11] and in test [12] was inactive. The molecule was called inactive in test [13] and in test [14].

With `O=C(O)C(F)(F)C(F)(F)C(F)(F)C(F)(F)C(F)(F)F`, the outcome in test [1], in test [2], in [3], in [15], in test [4] and in test [5] was inactive. For the same molecule, the outcome in [6], in test [7], in test [8], in test [9], in test [10] and in test [11] was inactive. Also, the outcome in test [12], in test [14] and in test [16] was inactive.

`C=CC(=O)NCNC(=O)C=C`: the molecule was classed as inactive in [1], in test [2], in [3], in test [4], in [5] and in test [6]. Besides, the result in test [7], in [8], in [9], in test [10], in [11] and in [12] was inactive. For the same molecule, the molecule was classed as inactive in test [14] and in [17].

For the molecule `CCC(C)(CC)c1cc(NC(=O)c2c(OC)cccc2OC)on1`, the molecule was called inactive in test [1], in test [3], in [15], in test [4], in test [5] and in test [7]. In addition, the call in test [8], in test [9], in [10], in [11], in [14] and in [16] was inactive. Moreover, in test [18], the result was inactive. For the same molecule, the values for the AC50 in test [2], in [6] and in test [12] were 0.202 µM (active), 10.8 µM (active) and 0.977 µM (active), respectively.

Consider `CCCCCCCCCC[N+](C)(C)CCCCCCCCCC`, for which the AC50 in test [1] is 7.61 µM (active); in [3], 185 µM (active); in test [15], 19.8 µM (active); in test [5] it was 190 µM (active); in test [6], 3.63 µM (active); in [9] it was 11 µM (active). The AC50 in [12] was 8.67 µM (active). In addition, the outcome in test [2], in test [4], in test [7], in [8], in [10] and in [11] was inactive. Moreover, the molecule was classed as inactive in test [13] and in test [14].

Take `CCCCCCOC(=O)c1ccccc1C(=O)OCCCCCC`: the outcome in test [1], in test [15], in test [4], in test [5], in test [6] and in [7] was inactive. The result in test [8], in test [9], in [10], in test [11], in test [19] and in test [13] was inactive. The result in test [14] was inactive. Moreover, the AC50 in test [2] was 3.19 µM (active); in test [3], 2.84 µM (active).

Values taken from PubChem BioAssay (EPA / NIEHS).
